Six1-Eya2 inh: qHTS Assay for Inhibitors of the Six1/Eya2 Interaction; AlphaScreen GST-Six1/His-Eya2 binding, biochemical; stronger effect = lower value; activity change, % (no concentration beside the values); Homeobox protein SIX1 (Homo sapiens) + Protein phosphatase EYA2 (Homo sapiens), …; 360,000 compounds, 0.56% hits; in the data active means activity change below about -65%; inconclusive means mostly about -30% to -63%
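Homogeneous AlphaScreen proximity assay pairing GST-Six1 with His-tagged Eya2 (added as 5X mix: 250 nM and 500 nM) in 50 mM Tris pH 8.0, 300 mM NaCl, 1 mM TCEP. Glutathione donor and nickel acceptor beads; 1 h, 37 °C, dark.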
Eya2 inh: qHTS Assay for Inhibitors of the Phosphatase Activity of Eya2; Protein phosphatase EYA2 (Homo sapiens), O00167; recombinant Eya2, OMFP fluorescence dephosphorylation (OMFP is methylfluorescein phosphate); Potency, µM (titrated, usually from 76.9 µM), actives largely listed as inhibitors; 330,000 compounds, 0.006% hits
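Eya2 protein (added as 0.2 uM solution) was preincubated with compound for 10 min at ambient temperature in 50 mM HEPES pH 7.5, 50 mM NaCl, 5 uM MgCl2, 0.05% BSA, 1 mM DTT. OMFP (added at 50 uM) then reacted 10 min; fluorescence read at 485/525 nm.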
L3MBTL1 block: qHTS Assay for the Inhibitors of L3MBTL1; Lethal(3)malignant brain tumor-like protein 1 (Homo sapiens), Q9Y468; AlphaScreen L3MBTL1–H3K9me1 peptide binding; Potency, µM (titrated, usually from 57.1 µM), hits mostly inhibitors; 230,000 compounds, 0.66% hits; AID 485360, 2010; further: nearly all actives have a fitted effect of over 60% in size
Target sequence (Q9Y468 whole entry, looked up): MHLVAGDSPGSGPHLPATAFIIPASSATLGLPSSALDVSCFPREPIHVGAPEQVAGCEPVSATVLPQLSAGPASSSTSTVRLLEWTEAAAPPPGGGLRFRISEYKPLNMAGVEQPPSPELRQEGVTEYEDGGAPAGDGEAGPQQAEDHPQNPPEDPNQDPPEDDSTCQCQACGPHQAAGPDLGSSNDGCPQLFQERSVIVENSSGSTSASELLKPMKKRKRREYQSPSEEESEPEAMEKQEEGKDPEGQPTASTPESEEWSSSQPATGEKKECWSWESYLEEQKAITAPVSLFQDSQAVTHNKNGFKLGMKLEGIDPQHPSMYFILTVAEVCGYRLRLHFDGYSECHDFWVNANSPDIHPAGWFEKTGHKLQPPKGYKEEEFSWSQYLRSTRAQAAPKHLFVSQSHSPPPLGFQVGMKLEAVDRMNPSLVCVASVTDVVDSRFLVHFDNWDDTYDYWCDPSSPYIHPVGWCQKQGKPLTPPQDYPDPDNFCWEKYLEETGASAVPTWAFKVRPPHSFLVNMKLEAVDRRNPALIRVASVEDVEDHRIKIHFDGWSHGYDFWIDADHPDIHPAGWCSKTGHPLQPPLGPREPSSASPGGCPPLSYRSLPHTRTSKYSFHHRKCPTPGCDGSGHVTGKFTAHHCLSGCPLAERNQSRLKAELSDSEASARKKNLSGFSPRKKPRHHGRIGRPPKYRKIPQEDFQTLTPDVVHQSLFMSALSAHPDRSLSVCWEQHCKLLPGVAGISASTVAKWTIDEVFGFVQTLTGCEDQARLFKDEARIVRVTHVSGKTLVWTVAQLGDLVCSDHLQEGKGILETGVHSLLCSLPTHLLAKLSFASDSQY
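AlphaScreen assay: L3MBTL1 (50 nM final) was preincubated 30 min at room temperature with biotinylated H3(1-15)K9me1 peptide (75 nM final), then 30 min with library compounds; streptavidin donor and nickel chelate acceptor beads (10 ug/mL final) added, 30 min dark.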
B2AR arrestin: qHTS assay of beta-arrestin-biased ligands of beta2-adrenergic receptor; AID 492947, 2010; beta-arrestin recruitment to beta2AR, cell-based reporter; Beta-2 adrenergic receptor (Homo sapiens), P07550; Potency, µM (highest dose often 46.1 µM), most hits filed as activators; 330,000 compounds, 0.02% hits; further: nearly all actives have a fitted effect of over 65% in size
CtBP-E1A inh: qHTS Assay for Inhibitors of the CtBP/E1A Interaction. CtBP / adenovirus E1A interaction (AlphaScreen). AlphaScreen GST-E1A/His-CtBP binding, 1536-well; stronger effect = lower value. activity change, % (concentration not given with the values). 340,000 compounds, 0.49% hits. AID 651724, 2012; in the data active means activity change below about -65%; inconclusive means mostly about -30% to -63%
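AlphaScreen with 125 nM GST-E1A and 125 nM His-CtBP (5X stocks) in Tris pH 8.0, 300 mM NaCl, BSA, Tween 20, TCEP. Compounds preincubated 2 h at 37 deg C, then glutathione donor/nickel acceptor beads added for 1 h at 37 deg C in dark.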
A number is an active result; n = inactive; u = inconclusive; x = no result given; ! = not active in a repeat; [ ] = dose if it differs, or a comment. Rows were chosen to be rich in hits. Some 0.9% of all compounds tested hit in one or more screens of this group. Unless noted, the call rests on the fitted dose curve; in most records, active means well fitted curve in the direction sought with a large enough effect; inconclusive means small, poorly fitted or top-dose-only effect, or another doubt; inactive means no such curve, though single readings can be large; an effect the other way counts as inactive or inconclusive.

SMILES	Six1-Eya2 inh	Eya2 inh	L3MBTL1 block	B2AR arrestin	CtBP-E1A inh
CC1=C/C(=N\N=C2\NC(=O)C(CC(=O)Nc3ccccc3)S2)CC(C)(C)C1 (stereo unspecified)	n	n	n	n	x
CCOc1cc2nc(-c3ccc(OC)c(OC)c3)nc(NCCCN3CCOCC3)c2cc1OC	-91	n	x	n	-88
O=C(O)c1cccc(Cn2c(Cl)c(/C=N/NC(=O)c3cc4ccccc4cc3O)sc2=O)c1	n	n	35.5µM	n	x
CCCCCCCCCCCCCCCCCCOC[C@H](COP(=O)([O-])OCC[N+](C)(C)C)OC	x	25µM	x	x	x
CCOc1ccc(NC(=S)NCc2ccc3[nH]c(C)cc3c2)cc1	-68	n	x	n	x
Cc1cc(C)n2c(Nc3ccc4c(c3)OCCO4)c(-c3ccccn3)nc2n1	-88.8	x	x	x	u
N#Cc1c(SCC(=O)Nc2nncs2)sc2c(O)cc(=O)[nH]c12	u	n	x	n	-82.4
C[C@@H]1CCCCO[C@@H](CN(C)S(=O)(=O)c2ccccc2)[C@@H](C)CN([C@H](C)CO)C(=O)c2cc(N(C)C)ccc2O1	n	x	x	x	n
COc1ccc(/C=C/C(=O)O/N=C(\N)c2ccccn2)cc1OC	n	n	n	n	-73
Cc1nc2ccccc2c(=O)n1NC(=O)/C=C/c1ccc(Br)cc1	n	n	n	n	-65.5
Cc1c(Cl)cccc1NS(=O)(=O)c1ccc2c(c1)C1C=CCC1C(c1ccc(C(=O)O)cc1)N2 (stereo unspecified)	u	n	7.9µM	n	n
O=C(COC(=O)C1CCN(S(=O)(=O)c2cccs2)CC1)c1ccc2c(c1)OCCO2	n	n	n	n	n
Oc1ccc(/C=N/N=C(c2ccccc2)c2ccccc2)c(O)c1O	n	n	3.5µM	n	n
O=C(CCC(=O)Nc1ccc(F)cc1)N/N=C/c1cc([N+](=O)[O-])ccc1O	u	n	n	n	-86
COc1ccccc1/C=C\C(=O)NCC(=O)N/N=C/c1cccc(OC)c1O	u	n	x	n	-89
COc1cc(/C=N/N2C(=O)CSC2=S)cc(Br)c1O	u	n	32µM	n	n
COc1ccc(NC(=O)C2(C)CCN2Cc2ccc(OC)c3ccccc23)cc1OC (stereo unspecified)	n	x	x	x	u
N=C(N)SCc1nc2ccccc2c(=O)n1-c1ccccc1	-82!	n	n	n	-83!
O=c1cc(-c2ccccc2Cl)oc2cccc(O)c12	n	n	n	n	x
CCOc1ccc(/C=N/NC(=O)c2[nH]ncc2Br)c(O)c1	-83	n	n	n	-92
Cc1ccc(-c2nn3c(C)nnc3s2)cc1NC(=O)c1ccc(-c2ccc(Cl)cc2Cl)o1	n	n	n	n	n
Cn1cccc1-c1cc(C(=O)N/N=C/c2cc(Br)ccc2O)[nH]n1	-83	n	x	n	-87
CC1C/C(=C/c2ccco2)C(=O)/C(=C/c2ccco2)C1 (stereo unspecified)	x	n	3.16µM	u	x
Cc1ccc(C2(C)NC(=O)N(CC(=O)NNC(=O)c3ccoc3C)C2=O)cc1 (stereo unspecified)	n	n	n	n	n
O=C(CNC(=O)c1ccco1)N/N=C/c1cc(Br)ccc1O	-97	n	x	n	-86
SMILES	Six1-Eya2 inh	Eya2 inh	L3MBTL1 block	B2AR arrestin	CtBP-E1A inh
CCOC(=O)C(=N/O)/C(C)=N/NC(=O)C(=O)Nc1cc(Cl)ccc1Cl	n	n	25.1µM	n	n
COc1cc(SC#N)ccc1N=Cc1c(C)[nH]n(-c2ccc(Cl)cc2)c1=O	n	n	n	n	n
CCN(C(=O)c1c([N+](=O)[O-])cnn1C)c1ccccc1	n	x	x	x	n
CC(C)(C)OC(=O)N1CCCC(C(=O)Nc2cccc(C(=O)N3CCOCC3)c2)C1 (stereo unspecified)	n	x	x	x	n
O=C1C(NS(=O)(=O)c2cccs2)=C(N2CCN(c3cccc(C(F)(F)F)c3)CC2)C(=O)c2ccccc21	-68.1	n	x	n	-79.7
c1ccc(-c2nc3ccccn3c2NC2CCCC2)nc1	u	n	u	n	-67
COc1ccc2ccccc2c1/C=N/N1C(=O)CSC1=S	n	n	u	n	n
COc1ccccc1Nc1nc(-c2c(C)nc3ncccn23)cs1	-84.7	n	n	n	-92.0
O=C(NCCc1ccccn1)c1ccc(OC(F)F)cc1	n	n	n	n	n
O=C(CN1C(=O)/C(=C\c2ccco2)SC1=S)Nc1ccc(O)cc1C(=O)O	u	n	x	n	x
Cc1ccc(N2CCOCC2)c2c1C(=O)c1ccccc1C2=O	-76	n	14µM	n	u
Cc1ccc(-c2csc3nc(SCC(=O)Nc4ccc(Cl)c(C(=O)O)c4)[nH]c(=O)c23)cc1	-70	n	x	n	x
O=C(Nc1cccc(S(=O)(=O)N2CCOCC2)c1)[C@@H]1CCCN1S(=O)(=O)c1ccc(Cl)cc1	u	n	n	n	-65
Cc1[nH]n(-c2ccccc2)c(=O)c1/C=N/NC(=O)COc1ccccc1[N+](=O)[O-]	-79	n	n	n	-88
NC(=O)NC(=O)CC1S/C(=N/N=C/c2ccccc2)NC1=O (stereo unspecified)	n	n	n	n	n
COc1ccc(CNS(=O)(=O)c2cc3c(cc2Cl)NC(=O)CO3)cc1	n	u	n	n	n
Cn1c(SCC(=O)N/N=C/C=C/c2ccco2)nc2ccccc21	n	n	22µM	18µM	n
CS(=O)(=O)Nc1ccc(-c2ccc(/C=C3\SC(N)=NC3=O)o2)cc1	u	n	n	n	-68
OCCN(Cc1ccccn1)Cc1ccccn1	-90	x	x	x	-89
Oc1ccccc1C=NNC(=S)Nc1ccc(F)cc1	-76.0	x	x	x	-92.2
CN(C(=O)CCCN1C(=O)c2ccccc2C1=O)C1CCCCC1	n	n	n	n	n
CCOc1ccc(NC(=S)N=Nc2c(O)[nH]c3ccccc23)cc1	u	n	n	n	u
Cc1cc2c(cc1Cl)N(C(=O)Nc1ccc(Oc3cccnc3C)nc1)CC2	x	n	x	x	x
O=C(CCC(=O)Nc1ccc(Br)cc1)N/N=C/c1cc([N+](=O)[O-])ccc1O	n	n	n	n	n
O=C(CSc1ccc(-c2ccccc2)nn1)NC1CCCCC1	n	n	x	n	n
CCCCN(C(=O)c1cccc(-n2cccc2)c1)c1c(N)n(CCCC)c(=O)[nH]c1=O	n	n	u	n	n
CCN(CC(=O)Nc1ccccc1C(F)(F)F)C(=O)C1CC(=O)N(Cc2ccccc2)C1 (stereo unspecified)	-85.8	n	n	n	n
Oc1ccc(Br)cc1CNc1cccc2cccnc12	n	n	n[2.29 µM]	n	n
Cc1ccc(NCc2ccccc2O)cc1	n	n	x	n	n
